Compounds with a hit are over-represented: about 3.9% of the library has one in this group of screens.
Anthrax LF inh2: Bacillus anthracis LF protease inhibitors, primary screen, biochemical, multiplex microsphere, MLPCN library. Lethal factor (Bacillus anthracis), P15917. multiplex microsphere protease cleavage assay. inhibition, % at 10 µM. hit rate 0.12% among 360,000. AID 588501, 2011; note: plate controls were buffer without enzyme for full effect and enzyme alone for no effect
BoNT-F LC inh: BoNT/F light chain protease inhibitors, primary screen, biochemical, flow cytometry, MLPCN library; Botulinum neurotoxin type F light chain protease (Clostridium botulinum); inhibition, % at 10 µM; hit rate 0.22% among 360,000; AID 588497, 2011; Multiplex microsphere protease cleavage assay; in the data active = inhibition above about 35%, passing the limit was not always enough; inconclusive = no clear call, values can overlap the other calls; note: plate controls were buffer without enzyme for full effect and enzyme alone for no effect
MazEF act: activators of E. coli MazEF toxin-antitoxin RNase, primary screen, biochemical, fluorescence, uHTS; Endoribonuclease toxin MazF (Escherichia coli (strain K12)), P0AE70; FAM/BHQ RNA-DNA oligo cleavage fluorescence, 5 h; activation, % at 20 µM; hit rate 0.32% among 350,000; AID 504720, 2011; in the data active = activation above about 50%
Target sequence (P0AE70 whole entry, looked up): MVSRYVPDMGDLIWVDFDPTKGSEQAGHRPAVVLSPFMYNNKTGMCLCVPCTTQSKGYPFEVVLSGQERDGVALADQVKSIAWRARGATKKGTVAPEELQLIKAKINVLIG
BoNT A protease: BoNT/A light chain protease inhibitors, primary screen, biochemical, flow cytometry, MLPCN library; multiplex microsphere protease substrate cleavage; inhibition, % at 10 µM; hit rate 0.17% among 360,000; note: plate controls were buffer without enzyme for full effect and enzyme alone for no effect
Bead autofluor: flagged as autofluorescent in microsphere protease counterscreen; compound autofluorescence counterscreen, microsphere flow cytometry; active compounds read high; fluorescence intensity (test concentration not listed); hit rate 3.1% among 360,000; AID 624483; in the data active = fluorescence intensity above about 16000; inconclusive = no clear call, values can overlap the other calls
BH1578 lux ind: inducers of Vibrio cholerae quorum light production without autoinducers, primary screen, BH1578 luxS cqsA deficient, single point; V. cholerae BH1578 lux reporter, luminescence, 6 h; hit rate 0.16% among 350,000; AID 588436, 2011; activation, % at 18.7 µM; in the data active = activation mostly above about 9.7%, no sharp cut-off; inconclusive = no clear call, values can overlap the other calls; inactive = mostly below about 3.7%
* hit, by the source's call; i = inactive; u = inconclusive; x = not tested or not shown; + = active, no number. Cut-off read from the data, not from the text of the source, unless noted: active = inhibition above about 30%; inconclusive = no clear call, values can overlap the other calls; inactive = below that.

SMILES	Anthrax LF inh2	BoNT-F LC inh	MazEF act	BoNT A protease	Bead autofluor	BH1578 lux ind
CC(=O)c1cnc2nc(SCc3ccccc3C)nn2c1C	-17.7	8.5	0.0	-3.9	4121	0.0
CCOC(=O)N1CCN(c2nc(C)c3c(n2)CC(C)CC3=O)CC1 (centres undefined)	-3.6	-1.1	4.0	0.0	23668*	i
O=C(Nc1ccsc1C(=O)N1CCCCCC1)c1ccccc1	0.5	-1.9	-5.7	-0.6	16715*	1.2
COc1ccc(NC(=S)NC(=O)c2cncc(Br)c2)cc1	-2.4	u	3.9	u	3702	-0.4
Cn1cnnc1SCC(=O)Nc1ccccc1	3.8	-1.1	5.7	-0.4	5422	-0.2
Cc1onc(-c2c(Cl)cccc2Cl)c1C(=O)NCc1ccccn1	-1.3	-6.1	9.7	-1.0	10814	-0.5
O=C(O)c1cccc(-c2ccc(/C=c3/sc4nc5ccccc5n4c3=O)o2)c1	-3.0	-6.5	580.8*	0.4	4651	i
COC(=O)Nc1ccc(S(=O)(=O)N(CCO)CCO)cc1	-0.4	2.2	5.8	0.9	22684*	-0.2
S=C(NCc1cccs1)Nc1cc(Cl)cc(Cl)c1	-3.3	-4.0	20.2	-0.9	6322	-0.6
CSCC[C@H](N)C(=O)NC[C@H]1CC[C@H](C(=O)N[C@@H](Cc2ccccc2)C(=O)O)CC1	0.6	-2.2	3.5	0.4	2942	i
CSc1ccc(Cl)c(C(=O)NCCOc2ccccc2)c1	1.7	-1.8	-8.5	-0.5	2874	-1.4
Cc1cc(N2CCN(c3ccccc3)CC2)nc(NCc2ccccc2)n1	-5.0	-3.7	55.1*	0.4	3473	i
COCC(=O)Nc1ccc2c(c1)OCC(=O)N2Cc1ccc(C)cc1	3.8	u	10.4	4.9	3041	-1.0
COc1cc(C2Nc3ccc4ncccc4c3C3=C2C(=O)CC(C)(C)C3)cc(OC)c1O (centres undefined)	1.1	1.1	8.3	-0.7	23335*	-0.7
CCOc1ccc(C2NC(=O)Cc3cc(OC)c(OC)cc32)cc1 (centres undefined)	-12.9	9.6	5.1	1.7	3253	-0.6
COc1ccccc1NC(=O)c1cc(S(=O)(=O)N2CCc3ccccc32)ccc1F	-0.1	1.8	6.0	1.1	5319	-3.4
COc1ccccc1N1CCN(Cc2ccccc2F)CC1	6.8	-6.0	-3.4	-0.5	5507	-0.3
CCOC(=O)c1c(C)[nH]c(C)c1C(=O)CSc1ncccn1	-0.8	5.2	3.1	4.1	21577*	-0.1
Cc1cccc(Sc2c([N+](=O)[O-])ncn2C)c1	1.3	-0.6	5.6	-0.3	23323*	i
C/C(=N\NC(=O)c1c[nH]c2ccccc12)c1ccc(C)o1	-1.1	-3.7	2.9	-2.2	23011*	-1.3
Cc1nc2ccccc2n1CC(=O)NN	-2.0	1.7	-9.7	0.2	2240	-0.3
CC1CN(C2CCCCC2)C(=S)NC1=O (centres undefined)	-0.5	1.4	10.9	-0.3	3923	39.1*
Cc1ccc2[nH]c(=O)c(N3CCOCC3)c(-c3ccccc3)c2c1	-3.1	-7.8	3.8	u	25661*	i
CC[n+]1c(/C=C/C=C/c2ccc(N(C)C)cc2)sc2ccccc21	-21.7	+	4.4	20.4	3041	i
CCOC(=O)/C(=N\Nc1cccc(C(F)(F)F)c1)N1CCOCC1	-3.3	-1.0	-12.9	0.0	4396	-0.2
SMILES	Anthrax LF inh2	BoNT-F LC inh	MazEF act	BoNT A protease	Bead autofluor	BH1578 lux ind
Cn1c(-c2ccccc2)cc(=O)c2ccccc21	-3.0	-16.4	1.5	-1.9	9714	-0.3
CCOc1ccccc1NC(=O)CN(c1ccc(OC)cc1)S(=O)(=O)c1c(C)noc1C	1.4	-3.0	4.4	-1.8	16905*	i
COc1ccc(C)cc1Nc1ccc(C(=O)O)cc1[N+](=O)[O-]	-2.2	0.0	6.0	0.4	3244	-2.9
Cc1ccc(-n2c([S-])c(C(=O)Nc3ccc(OC(F)F)cc3)[n+]3ccc(C(=O)NCCO)cc23)cc1C	19.5	2.1	-11.1	50.9*	4775	-0.2
Cn1c(=O)[nH]c(=O)c2c1nc(NCc1ccco1)n2Cc1ccccc1Cl	-5.9	-2.6	1.9	0.0	3674	i
Nc1cc2c(cc1C(=O)c1cccc(Br)c1)OCCO2	-1.0	-0.4	-2.6	-0.1	2581	i
Cc1nc(N2CCN(Cc3ccccc3)CC2)nc2c1C(=O)CC(c1ccco1)C2 (centres undefined)	-4.7	-9.6	-4.9	-3.1	17519*	i
CCN1C(=O)[C@H]2[C@@H](c3ccc(-c4cccc(Cl)c4)c(OC)c3)N3CCC[C@@]3(C(=O)OC)[C@H]2C1=O	-5.5	5.0	-13.1	0.1	4009	0.4
CCOC(=O)C1=C(C)C(c2ccc(OC)cc2OC)NC(=O)N1 (centres undefined)	4.2	-3.3	1.6	0.8	2955	-0.6
O=C1C=C(N(CCO)CCO)C2(CCCCC2)O1	-7.9	-7.0	9.7	u	22987*	i
Cc1cc(C)cc(NC(=O)c2cc3c(=O)n4ccccc4nc3s2)c1	-0.4	4.5	69.5*	-0.4	2931	-0.9
CCOC(=O)/C=C1\CC(=O)Nc2cc(C)c(C)cc2N1	-0.6	-2.2	-15.0	-2.4	20731*	-0.2
C#CCSc1nnc(-c2cccc3ccccc23)o1	-4.0	-0.5	0.1	0.3	16238*	i
Cc1cccc(NC(=O)C2CCCN2C(=O)NC2CCCCC2)c1 (centres undefined)	-1.7	-0.8	-1.3	0.1	4073	-0.3
COC(=O)c1ccccc1C(=O)N(Cc1cccnc1)CC1CCCN(C2CCCCC2)C1 (centres undefined)	-0.1	4.4	-19.3	-3.3	7852	-0.4
O=C(CCC(=O)Nc1ccccc1Cl)NN=C1CCCC1	1.9	-13.3	5.8	-6.4	u	-0.2
O=C(CN1C(=O)C2CC=CCC2C1=O)NC1CCCCC1 (centres undefined)	-3.4	0.1	7.1	-0.5	3312	-0.3
CCC1(C)OC(c2ccccc2)=C/C(=C/C=C2C(=O)NC(=O)NC2=O)O1 (centres undefined)	-2.5	-8.2	67.0*	-0.9	3468	-0.3
CC1=C(C(=O)N(C)C)CC(CC(=O)NCc2cccs2)C(=O)N1CCC1=CCCCC1 (centres undefined)	-6.8	3.1	-3.8	-0.3	3476	i
Cc1cc2cc(CNC(=S)NCc3ccccc3)ccc2n1C	-80.2	-120.2	22.9	45.3*	2043	2.0
CCCNC(=O)C(=O)N/N=C/c1cccs1	2.9	2.8	-13.9	0.9	10484	-0.5
CCOC(=O)c1ccc(N=C(c2ccccc2)c2c(O)n(C)c(=O)n(C)c2=O)cc1	30.6*	u	-4.7	-3.3	3761	i

Source: PubChem BioAssay
